Experimental data: the supplement of paper PMC11732987, “Enantioselective OTUD7B fragment discovery through chemoproteomics screening and high-throughput optimisation” (Communications Chemistry, 2025)

What was measured:
Assay in all cases: log2 ratio of Biotin-Ahx-Ub-VS probe labelling (fragment/DMSO); higher = less target engagement (more negative = stronger competition), active = hit call of the paper (q ≤ 0.05, log2 ratio ≤ -1)
Conditions in all cases: compound concentration: 200 uM; treatment time: 3 h
USP42 = target: T1, USP42 (UniProt Q9H9J4)
T1 sequence (whole entry): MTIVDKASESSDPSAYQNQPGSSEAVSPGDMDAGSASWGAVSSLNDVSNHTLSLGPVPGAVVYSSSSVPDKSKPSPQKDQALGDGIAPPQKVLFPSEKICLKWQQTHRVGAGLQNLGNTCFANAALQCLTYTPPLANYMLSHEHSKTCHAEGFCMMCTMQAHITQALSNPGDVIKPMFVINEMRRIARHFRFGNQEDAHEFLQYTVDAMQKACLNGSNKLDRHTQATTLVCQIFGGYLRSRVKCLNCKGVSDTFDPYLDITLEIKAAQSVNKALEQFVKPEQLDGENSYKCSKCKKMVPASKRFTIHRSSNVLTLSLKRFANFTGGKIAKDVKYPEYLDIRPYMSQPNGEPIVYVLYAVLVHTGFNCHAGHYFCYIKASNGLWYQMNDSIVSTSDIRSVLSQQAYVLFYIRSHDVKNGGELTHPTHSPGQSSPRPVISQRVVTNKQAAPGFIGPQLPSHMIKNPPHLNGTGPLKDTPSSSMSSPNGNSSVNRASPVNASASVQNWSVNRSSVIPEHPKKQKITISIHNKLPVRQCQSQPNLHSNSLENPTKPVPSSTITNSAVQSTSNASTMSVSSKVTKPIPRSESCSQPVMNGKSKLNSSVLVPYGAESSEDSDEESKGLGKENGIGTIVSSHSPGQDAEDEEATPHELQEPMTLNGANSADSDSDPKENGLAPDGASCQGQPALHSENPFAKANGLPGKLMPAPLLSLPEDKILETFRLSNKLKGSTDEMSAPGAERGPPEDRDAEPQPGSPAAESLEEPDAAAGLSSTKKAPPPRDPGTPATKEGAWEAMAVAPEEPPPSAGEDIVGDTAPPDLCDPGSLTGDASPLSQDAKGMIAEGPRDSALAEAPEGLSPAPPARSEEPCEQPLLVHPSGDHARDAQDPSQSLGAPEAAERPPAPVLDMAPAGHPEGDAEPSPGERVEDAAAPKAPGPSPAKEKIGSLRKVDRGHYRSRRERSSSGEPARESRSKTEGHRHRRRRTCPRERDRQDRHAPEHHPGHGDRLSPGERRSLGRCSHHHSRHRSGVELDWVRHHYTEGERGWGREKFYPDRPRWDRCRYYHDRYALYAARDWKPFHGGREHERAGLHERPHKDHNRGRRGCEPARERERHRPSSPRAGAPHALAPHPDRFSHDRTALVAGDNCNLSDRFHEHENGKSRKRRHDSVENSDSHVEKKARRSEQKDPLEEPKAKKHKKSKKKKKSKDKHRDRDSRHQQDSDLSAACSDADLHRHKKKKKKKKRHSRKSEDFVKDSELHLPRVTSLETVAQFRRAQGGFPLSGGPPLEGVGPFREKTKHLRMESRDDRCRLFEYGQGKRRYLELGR
Procedure, shortened: (§1)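 Triplicate samples of HEK293T lysate, 495 µg each, received fragment at 200 µM or vehicle for 3 h, followed by Biotin-Ahx-Ub-VS (0.5 µM final) for 1 h. After NeutrAvidin enrichment of labelled DUBs and LysC/trypsin digestion, peptides were run by diaPASEF LC-MS/MS. The values are average log2 fragment/vehicle ratios from global-median-normalised Spectronaut label-free quantities, tested by unpaired t-test on proteins having ≥2 unique peptides.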

USP46 = USP46 (UniProt P62068)
Procedure, shortened: as §1

USP47 = target: T2, USP47 (UniProt Q96K76)
T2 sequence (whole entry): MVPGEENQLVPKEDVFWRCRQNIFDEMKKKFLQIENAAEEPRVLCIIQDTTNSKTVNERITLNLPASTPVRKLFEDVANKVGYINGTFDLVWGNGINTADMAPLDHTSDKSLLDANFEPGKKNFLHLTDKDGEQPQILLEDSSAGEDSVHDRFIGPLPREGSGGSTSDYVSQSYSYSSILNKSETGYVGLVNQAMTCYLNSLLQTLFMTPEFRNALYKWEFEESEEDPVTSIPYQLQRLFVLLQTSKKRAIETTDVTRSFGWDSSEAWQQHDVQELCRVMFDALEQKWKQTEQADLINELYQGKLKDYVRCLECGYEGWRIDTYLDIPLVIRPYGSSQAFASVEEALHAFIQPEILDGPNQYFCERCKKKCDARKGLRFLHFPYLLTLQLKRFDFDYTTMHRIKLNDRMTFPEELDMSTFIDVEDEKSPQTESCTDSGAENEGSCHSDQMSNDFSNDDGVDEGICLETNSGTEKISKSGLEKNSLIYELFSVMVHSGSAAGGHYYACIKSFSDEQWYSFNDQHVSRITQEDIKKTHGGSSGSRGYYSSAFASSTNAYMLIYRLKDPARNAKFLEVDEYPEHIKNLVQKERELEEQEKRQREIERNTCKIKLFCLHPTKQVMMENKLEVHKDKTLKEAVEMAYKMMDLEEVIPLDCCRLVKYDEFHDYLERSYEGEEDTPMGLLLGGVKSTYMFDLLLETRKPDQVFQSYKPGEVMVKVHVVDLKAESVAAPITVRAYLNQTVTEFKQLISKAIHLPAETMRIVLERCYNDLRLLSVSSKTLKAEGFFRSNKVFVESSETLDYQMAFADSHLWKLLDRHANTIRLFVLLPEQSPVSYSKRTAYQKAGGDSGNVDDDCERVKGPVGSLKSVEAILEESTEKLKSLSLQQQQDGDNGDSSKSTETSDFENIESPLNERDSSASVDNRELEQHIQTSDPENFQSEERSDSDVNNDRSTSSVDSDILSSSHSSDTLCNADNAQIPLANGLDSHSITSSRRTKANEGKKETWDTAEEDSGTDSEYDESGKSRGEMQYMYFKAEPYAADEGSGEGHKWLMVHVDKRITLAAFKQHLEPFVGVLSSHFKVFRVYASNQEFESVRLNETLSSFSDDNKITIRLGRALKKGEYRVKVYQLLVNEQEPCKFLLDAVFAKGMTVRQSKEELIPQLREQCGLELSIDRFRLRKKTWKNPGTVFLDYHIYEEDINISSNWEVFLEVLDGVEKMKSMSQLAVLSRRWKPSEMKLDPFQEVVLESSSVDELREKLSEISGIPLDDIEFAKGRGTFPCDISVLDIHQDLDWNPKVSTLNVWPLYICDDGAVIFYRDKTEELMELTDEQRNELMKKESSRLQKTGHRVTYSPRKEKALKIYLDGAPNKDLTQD
Procedure, shortened: as §1

USP48 = target: T3, USP48 (UniProt Q86UV5)
T3 sequence (whole entry): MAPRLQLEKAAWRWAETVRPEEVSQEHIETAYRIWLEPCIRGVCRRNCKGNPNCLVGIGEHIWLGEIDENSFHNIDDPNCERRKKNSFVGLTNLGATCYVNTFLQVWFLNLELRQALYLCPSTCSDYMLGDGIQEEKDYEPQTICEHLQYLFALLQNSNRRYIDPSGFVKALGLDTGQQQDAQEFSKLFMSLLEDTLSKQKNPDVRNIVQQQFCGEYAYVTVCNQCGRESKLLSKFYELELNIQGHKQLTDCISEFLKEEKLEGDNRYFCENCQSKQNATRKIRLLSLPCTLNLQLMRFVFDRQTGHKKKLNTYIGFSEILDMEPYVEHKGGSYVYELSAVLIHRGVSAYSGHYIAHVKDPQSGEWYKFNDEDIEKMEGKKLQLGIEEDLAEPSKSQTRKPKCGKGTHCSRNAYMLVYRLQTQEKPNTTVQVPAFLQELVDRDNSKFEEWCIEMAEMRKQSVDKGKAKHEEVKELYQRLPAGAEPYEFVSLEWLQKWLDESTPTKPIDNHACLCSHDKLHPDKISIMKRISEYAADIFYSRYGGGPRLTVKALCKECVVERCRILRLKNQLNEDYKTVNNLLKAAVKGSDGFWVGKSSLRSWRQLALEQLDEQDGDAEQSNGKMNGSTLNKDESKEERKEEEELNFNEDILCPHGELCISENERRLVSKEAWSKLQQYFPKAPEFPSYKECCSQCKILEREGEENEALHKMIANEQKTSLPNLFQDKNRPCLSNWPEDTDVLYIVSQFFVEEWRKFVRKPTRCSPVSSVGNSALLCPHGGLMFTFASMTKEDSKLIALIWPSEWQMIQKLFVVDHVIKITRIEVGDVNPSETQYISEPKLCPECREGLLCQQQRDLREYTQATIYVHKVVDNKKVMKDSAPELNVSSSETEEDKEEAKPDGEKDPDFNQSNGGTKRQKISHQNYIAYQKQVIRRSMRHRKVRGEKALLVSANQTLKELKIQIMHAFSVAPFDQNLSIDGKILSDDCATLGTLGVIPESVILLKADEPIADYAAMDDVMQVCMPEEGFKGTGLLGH
Procedure, shortened: as §1

USP5 = target: T4, USP5 (UniProt P45974)
T4 sequence (whole entry): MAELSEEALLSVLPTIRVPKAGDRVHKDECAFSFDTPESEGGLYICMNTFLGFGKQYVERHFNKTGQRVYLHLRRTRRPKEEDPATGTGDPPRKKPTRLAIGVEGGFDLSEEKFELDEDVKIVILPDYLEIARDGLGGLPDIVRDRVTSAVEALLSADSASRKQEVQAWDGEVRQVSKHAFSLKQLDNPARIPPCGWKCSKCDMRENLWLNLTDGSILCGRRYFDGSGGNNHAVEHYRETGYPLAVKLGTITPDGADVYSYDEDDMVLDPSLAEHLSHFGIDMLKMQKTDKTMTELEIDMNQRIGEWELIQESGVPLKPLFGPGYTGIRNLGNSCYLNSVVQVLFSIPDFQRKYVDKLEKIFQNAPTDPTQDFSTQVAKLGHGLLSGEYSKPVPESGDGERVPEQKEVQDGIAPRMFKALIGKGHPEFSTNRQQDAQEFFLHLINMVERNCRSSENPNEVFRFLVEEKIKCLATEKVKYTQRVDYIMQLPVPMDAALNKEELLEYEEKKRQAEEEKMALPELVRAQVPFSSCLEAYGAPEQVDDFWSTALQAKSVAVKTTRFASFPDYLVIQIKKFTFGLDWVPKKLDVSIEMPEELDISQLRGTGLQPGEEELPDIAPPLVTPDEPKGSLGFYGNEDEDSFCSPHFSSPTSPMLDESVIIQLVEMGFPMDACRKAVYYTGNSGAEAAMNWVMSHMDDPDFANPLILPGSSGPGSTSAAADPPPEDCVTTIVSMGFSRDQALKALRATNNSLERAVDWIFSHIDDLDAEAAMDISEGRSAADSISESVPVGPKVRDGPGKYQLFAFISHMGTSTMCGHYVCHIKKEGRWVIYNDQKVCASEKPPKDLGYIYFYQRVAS
Procedure, shortened: as §1

USP54 = USP54 (UniProt Q70EL1)
Procedure, shortened: as §1

USP7 = USP7 (UniProt Q93009)
Procedure, shortened: as §1

USP8 = target: T5, USP8 (UniProt P40818)
T5 sequence (whole entry): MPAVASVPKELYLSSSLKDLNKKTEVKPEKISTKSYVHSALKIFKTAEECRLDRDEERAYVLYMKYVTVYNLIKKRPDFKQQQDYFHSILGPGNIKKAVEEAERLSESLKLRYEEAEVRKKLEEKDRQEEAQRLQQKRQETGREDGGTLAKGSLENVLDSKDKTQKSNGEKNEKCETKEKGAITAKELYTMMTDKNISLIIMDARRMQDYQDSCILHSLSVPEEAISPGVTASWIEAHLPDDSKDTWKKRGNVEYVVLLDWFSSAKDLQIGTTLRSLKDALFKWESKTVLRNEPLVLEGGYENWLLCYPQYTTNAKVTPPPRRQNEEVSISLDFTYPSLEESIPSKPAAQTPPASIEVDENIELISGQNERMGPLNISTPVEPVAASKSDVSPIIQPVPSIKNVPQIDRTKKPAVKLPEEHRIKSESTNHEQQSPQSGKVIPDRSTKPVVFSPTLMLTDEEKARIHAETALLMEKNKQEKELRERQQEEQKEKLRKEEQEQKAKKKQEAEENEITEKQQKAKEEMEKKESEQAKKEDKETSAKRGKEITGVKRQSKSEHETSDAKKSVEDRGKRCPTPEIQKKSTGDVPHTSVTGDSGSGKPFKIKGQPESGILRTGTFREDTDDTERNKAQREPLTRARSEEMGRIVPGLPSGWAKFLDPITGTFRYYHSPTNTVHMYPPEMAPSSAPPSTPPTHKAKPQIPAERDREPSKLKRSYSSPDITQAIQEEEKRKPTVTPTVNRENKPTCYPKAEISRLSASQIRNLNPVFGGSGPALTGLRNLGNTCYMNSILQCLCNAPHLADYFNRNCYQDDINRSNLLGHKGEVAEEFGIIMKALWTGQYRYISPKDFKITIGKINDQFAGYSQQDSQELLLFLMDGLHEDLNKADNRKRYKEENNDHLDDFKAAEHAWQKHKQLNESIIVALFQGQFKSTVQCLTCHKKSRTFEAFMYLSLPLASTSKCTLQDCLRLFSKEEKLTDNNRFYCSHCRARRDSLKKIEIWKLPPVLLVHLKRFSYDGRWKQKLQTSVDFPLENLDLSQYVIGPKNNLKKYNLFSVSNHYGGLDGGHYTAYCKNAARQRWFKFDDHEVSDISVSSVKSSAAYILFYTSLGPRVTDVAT
Procedure, shortened: as §1

USP9X = USP9X (UniProt Q93008)
Procedure, shortened: as §1

UniProt O00487 = target: UniProt O00487
Procedure, shortened: as §1

Measured: log2 ratio of Biotin-Ahx-Ub-VS probe labelling

Chain of USP46 (P62068 whole entry): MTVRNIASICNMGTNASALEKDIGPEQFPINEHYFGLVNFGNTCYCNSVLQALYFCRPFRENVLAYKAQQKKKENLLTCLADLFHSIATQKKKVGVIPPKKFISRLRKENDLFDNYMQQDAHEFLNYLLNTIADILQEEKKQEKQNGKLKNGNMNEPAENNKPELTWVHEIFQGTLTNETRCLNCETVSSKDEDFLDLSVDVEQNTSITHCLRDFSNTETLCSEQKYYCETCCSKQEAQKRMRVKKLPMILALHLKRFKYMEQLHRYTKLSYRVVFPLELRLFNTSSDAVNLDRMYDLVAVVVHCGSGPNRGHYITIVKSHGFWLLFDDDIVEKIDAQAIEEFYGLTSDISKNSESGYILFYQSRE
Chain of USP7 (Q93009 whole entry, looked up): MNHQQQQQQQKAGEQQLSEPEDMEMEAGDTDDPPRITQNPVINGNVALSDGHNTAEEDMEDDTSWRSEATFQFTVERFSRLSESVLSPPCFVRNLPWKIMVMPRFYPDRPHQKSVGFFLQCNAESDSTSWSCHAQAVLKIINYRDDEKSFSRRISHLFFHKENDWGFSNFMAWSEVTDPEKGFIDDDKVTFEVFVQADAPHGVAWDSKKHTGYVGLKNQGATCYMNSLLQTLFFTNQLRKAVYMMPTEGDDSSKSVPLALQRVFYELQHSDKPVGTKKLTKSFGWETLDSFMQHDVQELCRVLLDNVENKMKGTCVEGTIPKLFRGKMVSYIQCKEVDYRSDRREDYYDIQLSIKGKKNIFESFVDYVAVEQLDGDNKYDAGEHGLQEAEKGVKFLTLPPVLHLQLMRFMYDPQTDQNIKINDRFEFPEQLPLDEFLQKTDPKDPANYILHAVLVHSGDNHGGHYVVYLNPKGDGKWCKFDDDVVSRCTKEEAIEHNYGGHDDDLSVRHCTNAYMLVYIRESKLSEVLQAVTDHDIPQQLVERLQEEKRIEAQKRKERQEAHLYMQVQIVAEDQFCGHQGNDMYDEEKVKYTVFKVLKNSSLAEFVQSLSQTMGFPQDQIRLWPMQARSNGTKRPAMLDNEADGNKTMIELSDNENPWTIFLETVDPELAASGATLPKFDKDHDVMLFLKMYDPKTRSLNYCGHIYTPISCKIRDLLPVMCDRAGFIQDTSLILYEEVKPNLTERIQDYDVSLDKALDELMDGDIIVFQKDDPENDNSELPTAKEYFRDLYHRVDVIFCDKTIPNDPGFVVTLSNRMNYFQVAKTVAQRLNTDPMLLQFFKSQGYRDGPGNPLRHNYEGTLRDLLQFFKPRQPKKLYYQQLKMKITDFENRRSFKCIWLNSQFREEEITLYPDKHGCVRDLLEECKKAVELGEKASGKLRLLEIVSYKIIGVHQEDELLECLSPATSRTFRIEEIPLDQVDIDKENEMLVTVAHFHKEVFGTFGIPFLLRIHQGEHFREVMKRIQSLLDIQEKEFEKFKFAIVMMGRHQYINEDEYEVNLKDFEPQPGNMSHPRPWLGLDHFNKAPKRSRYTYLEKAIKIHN
Chain of USP9X (Q93008 whole entry): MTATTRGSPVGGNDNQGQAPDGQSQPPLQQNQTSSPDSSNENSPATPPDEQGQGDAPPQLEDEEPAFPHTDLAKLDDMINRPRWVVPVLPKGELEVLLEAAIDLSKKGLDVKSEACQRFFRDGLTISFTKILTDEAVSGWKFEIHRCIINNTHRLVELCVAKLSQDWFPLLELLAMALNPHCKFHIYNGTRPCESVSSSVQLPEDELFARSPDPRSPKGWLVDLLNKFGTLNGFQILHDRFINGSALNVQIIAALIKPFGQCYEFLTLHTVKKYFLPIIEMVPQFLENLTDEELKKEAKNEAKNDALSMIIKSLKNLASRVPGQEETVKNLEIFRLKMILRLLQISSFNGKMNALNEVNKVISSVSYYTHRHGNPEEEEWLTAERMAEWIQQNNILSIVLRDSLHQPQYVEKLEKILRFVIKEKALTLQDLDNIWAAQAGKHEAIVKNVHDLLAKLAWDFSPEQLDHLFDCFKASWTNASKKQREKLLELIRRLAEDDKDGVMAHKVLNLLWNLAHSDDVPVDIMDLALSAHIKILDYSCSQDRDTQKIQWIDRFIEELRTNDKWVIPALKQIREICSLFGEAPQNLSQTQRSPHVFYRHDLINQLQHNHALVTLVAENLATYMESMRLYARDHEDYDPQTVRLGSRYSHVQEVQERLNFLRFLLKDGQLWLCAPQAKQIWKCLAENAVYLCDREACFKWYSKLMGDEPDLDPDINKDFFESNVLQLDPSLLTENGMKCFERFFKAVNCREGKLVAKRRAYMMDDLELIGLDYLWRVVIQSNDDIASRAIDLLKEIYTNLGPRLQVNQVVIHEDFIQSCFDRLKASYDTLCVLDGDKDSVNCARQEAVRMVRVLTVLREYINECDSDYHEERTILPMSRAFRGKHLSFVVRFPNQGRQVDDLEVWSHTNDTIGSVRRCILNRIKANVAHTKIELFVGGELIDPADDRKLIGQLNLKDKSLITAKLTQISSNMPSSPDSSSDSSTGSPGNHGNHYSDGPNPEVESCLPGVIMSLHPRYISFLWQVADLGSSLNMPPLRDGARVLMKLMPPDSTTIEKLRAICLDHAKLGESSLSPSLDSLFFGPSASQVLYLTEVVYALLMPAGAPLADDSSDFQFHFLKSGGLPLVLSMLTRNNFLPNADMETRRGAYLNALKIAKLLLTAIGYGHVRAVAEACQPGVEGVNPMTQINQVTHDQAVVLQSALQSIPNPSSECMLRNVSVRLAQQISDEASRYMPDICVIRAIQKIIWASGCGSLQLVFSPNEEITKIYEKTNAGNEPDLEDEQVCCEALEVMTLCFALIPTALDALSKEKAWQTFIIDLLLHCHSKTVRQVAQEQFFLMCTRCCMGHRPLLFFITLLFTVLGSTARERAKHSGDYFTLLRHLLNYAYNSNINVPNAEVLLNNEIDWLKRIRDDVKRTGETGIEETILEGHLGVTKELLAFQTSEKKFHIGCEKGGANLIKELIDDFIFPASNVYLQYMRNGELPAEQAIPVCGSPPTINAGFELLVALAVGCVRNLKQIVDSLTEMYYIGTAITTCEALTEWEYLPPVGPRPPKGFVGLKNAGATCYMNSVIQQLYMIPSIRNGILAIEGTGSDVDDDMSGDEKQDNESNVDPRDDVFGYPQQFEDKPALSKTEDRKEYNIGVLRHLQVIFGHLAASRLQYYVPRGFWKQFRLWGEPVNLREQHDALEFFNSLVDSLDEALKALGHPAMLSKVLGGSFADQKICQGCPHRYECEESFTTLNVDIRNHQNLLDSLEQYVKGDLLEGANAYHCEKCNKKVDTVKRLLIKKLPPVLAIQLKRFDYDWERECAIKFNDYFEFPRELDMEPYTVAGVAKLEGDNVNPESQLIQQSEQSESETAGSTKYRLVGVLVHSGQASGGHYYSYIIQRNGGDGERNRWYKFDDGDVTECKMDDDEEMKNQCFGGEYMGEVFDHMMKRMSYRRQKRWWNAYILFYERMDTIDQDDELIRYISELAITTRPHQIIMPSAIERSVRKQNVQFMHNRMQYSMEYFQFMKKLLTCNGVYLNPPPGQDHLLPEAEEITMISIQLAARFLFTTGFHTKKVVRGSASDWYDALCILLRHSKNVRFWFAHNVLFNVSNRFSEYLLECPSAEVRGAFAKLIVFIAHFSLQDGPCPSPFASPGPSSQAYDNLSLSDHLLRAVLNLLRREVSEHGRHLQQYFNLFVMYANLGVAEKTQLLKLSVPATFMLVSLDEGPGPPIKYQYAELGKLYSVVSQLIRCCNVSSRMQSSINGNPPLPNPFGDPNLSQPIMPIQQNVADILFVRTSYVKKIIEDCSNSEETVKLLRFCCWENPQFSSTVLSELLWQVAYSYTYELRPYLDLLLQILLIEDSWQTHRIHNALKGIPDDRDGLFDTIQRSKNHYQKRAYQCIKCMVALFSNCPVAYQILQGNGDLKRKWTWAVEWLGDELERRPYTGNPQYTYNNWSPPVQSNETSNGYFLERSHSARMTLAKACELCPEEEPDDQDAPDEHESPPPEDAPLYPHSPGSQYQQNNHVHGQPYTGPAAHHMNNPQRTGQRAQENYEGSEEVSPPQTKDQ
Chain of UniProt O00487 (O00487 whole entry): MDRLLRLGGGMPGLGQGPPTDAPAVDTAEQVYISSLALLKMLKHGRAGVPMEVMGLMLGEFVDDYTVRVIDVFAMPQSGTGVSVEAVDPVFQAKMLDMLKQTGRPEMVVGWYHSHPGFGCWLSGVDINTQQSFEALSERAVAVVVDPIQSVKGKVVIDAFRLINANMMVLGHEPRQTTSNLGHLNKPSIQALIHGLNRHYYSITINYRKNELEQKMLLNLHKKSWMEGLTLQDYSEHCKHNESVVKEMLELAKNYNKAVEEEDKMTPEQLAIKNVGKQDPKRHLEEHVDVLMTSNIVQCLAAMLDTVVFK

O=C(CCl)N1CCC(c2ccn[nH]2)C1 (stereo not given)
inactive: USP42 -0.237 | USP46 -0.0632 | USP47 -0.0366 | USP48 -0.675 | USP5 -0.0093 | USP54 -0.0323 | USP7 -0.384 | USP8 -0.487 | USP9X -0.391 | UniProt O00487 0.0518
